Source: PubChem
NSD2 HMT inh = NSD2 (human) methyltransferase inhibition | NSD2 peptide methylation, AlphaScreen, 120 min | inhibition, % at 12.5 µM | hit rate 0.54% among 310,000 | AID 743445; in the data active means inhibition above about 50%
MITF TRPM1 HTS = increases MITF-driven TRPM1 promoter luciferase signal; SK-MEL-5 TRPM1-promoter luciferase, 24 h; % of positive control, neutral wells = 0; AID 588334; hit rate 0.75% among 300,000; activation, % at 12.5 µM;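 active means mean activation of at least 80% with every replicate also reaching 80%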;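 further: 0% = neutral control wells and 100% = parthenolide positive control wells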
TRPM1 prom inh = MITF TRPM1 promoter inhibition in SK-MEL-5 cells | SK-MEL-5 TRPM1 promoter luciferase, 24 h | inhibition, % at 12.5 µM | hit rate 0.83% among 330,000;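 active means mean inhibition across replicates of 60% or more, whatever share of single replicates reaches that level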
Wnt act = Wnt/beta-catenin pathway activation | activation, % at 9.35 µM | hit rate 1.2% among 300,000 | Wnt/beta-catenin reporter cell assay, activator, plate reader | AID 743398; in the data active means activation above about 30%, passing the limit was not always enough;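 further: 0% = neutral control wells and 100% = positive control wells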
PfHsp90 yeast 2 = reduces growth (ATP signal) of yeast expressing P. falciparum Hsp90; inhibition, % at 9.4 µM; AID 504621; hit rate 0.32% among 310,000; S. cerevisiae expressing PfHsp90, BacTiter-Glo ATP, 48 h; yeast lacking PDR1 and PDR3 efflux regulators;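 active means every replicate shows inhibition above about 80%, whatever the replicate mean, limit read from the data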;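 further: 0% = DMSO neutral controls and 100% = 20 µM radicicol positive controls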
Glyco luc inh = blocks N-linked glycosylation in D54 reporter cells. AID 588692. reporter increase, % at 12.5 µM. D54 ERlucT glycosylation luciferase reporter, 24 h; percent of 100 nM tunicamycin response. hit rate 0.23% among 360,000;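 active means mean luciferase reporter signal, scaled so untreated is 0 and the glycosylation-blocking control 100, at or above a set limit in every replicate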;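 further: luciferase carries N-glycosylation sites so blocking glycosylation raises the light; 0% = median of neutral control wells and 100% = median of 100 nM tunicamycin wells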
* marks the source's active call; other numbers are inactive results; · = no result given. This is a sample that favours compounds with a hit; in the whole collection about 2.9% have one here.

SMILES | NSD2 HMT inh | MITF TRPM1 HTS | TRPM1 prom inh | Wnt act | PfHsp90 yeast 2 | Glyco luc inh
COc1cccc(OC)c1C(=O)NC(C)C12CC3CC(CC(C3)C1)C2 (stereo unspecified) | 1.5 | -2.4 | 5.4 | -3.8 | -7.9 | -1.2
CC(=O)Nc1nc(-c2ccc3c(c2)OCO3)cs1 | · | 65.1 | -60.2 | 52.7* | 15.9 | 0.8
CC1(C(=O)NS(=O)(=O)c2cccc(C#N)c2)CCN1C(=O)C/C=C/c1ccccc1 (stereo unspecified) | 0.0 | · | · | 15.3 | · | 0.3
O=C1C=CC(=O)N1CCNc1ncc(C(F)(F)F)cc1Cl | -0.8 | -26.1 | 26.9 | -5.1 | 101.2* | -10.5
COc1cc(/C=N\Nc2nc3ccccc3[nH]2)cc(OC)c1OC | -5.8 | -2.4 | 2.1 | -7.0 | 4.7 | -3.4
O=c1cc(CSc2ccc(Cl)cc2)nc(-c2ccccn2)[nH]1 | 1.7 | -64.5 | 67.4* | -1.4 | 105.0* | -11.9
c1ccc(Cc2cnc(N3CCN(Cc4csc5ccccc45)CC3)nc2)cc1 | · | · | · | -1.0 | · | ·
O=S(=O)(c1ccc(Cl)c(C(F)(F)F)c1)N1CCN(c2ccccn2)CC1 | -4.2 | 6.1 | -6.2 | -3.2 | -20.3 | 2.2
COc1ccc2nc(C)cc(NCCN3CCOCC3)c2c1 | 0.1 | 18.2 | -14.6 | -1.6 | -8.0 | 5.8
COc1ccc(C(=O)NCC2CCN(C(=O)C(=O)c3cc4ccccc4o3)CC2)c(OC)c1 | -1.4 | · | · | -2.7 | · | ·
COc1ccc(C[C@H](N)C(=O)N[C@H]2[C@@H](O)[C@H](n3cnc4c(N(C)C)ncnc43)O[C@@H]2CO)cc1 | · | -108.5 | 108.6* | -5.4 | -14.2 | -21.1
CCCSc1nsc(NC(=O)CCC)n1 | -15.0 | 113.3* | -110.3 | 19.8 | -5.8 | -4.6
COc1cccc(C(C[N+](=O)[O-])c2c(C)[nH]n(-c3ccccc3)c2=O)c1 (stereo unspecified) | 12.2 | 8.2 | -7.7 | -0.6 | 14.3 | 3.6
Cc1ccccc1C(=O)N1CCN(c2ccc(NC(=O)c3cccnc3)cc2)CC1 | -1.4 | -0.6 | -1.4 | -0.6 | -16.8 | -8.2
COc1ccc(C(=O)Nc2cc(C)on2)c(OC)c1 | -1.4 | 114.7* | -111.7 | 12.6 | -13.5 | -3.1
COc1cc(/C=C/c2nc3ccccc3c(=O)[nH]2)cc(OC)c1OC | -3.4 | 23.5 | -19.5 | 9.4 | -16.7 | -0.6
Cc1ccccc1NC(=O)c1ccccc1NC(=O)Cc1cccc2ccccc12 | -0.8 | -9.2 | 13.7 | -6.5 | -5.4 | -2.9
Cc1ccc(OCc2nc3ccccc3[nH]2)cc1 | 10.0 | 24.9 | -19.1 | 18.3 | -8.4 | -7.6
CC(C)[C@@H](CO)NC(=O)c1ccc2c3n(nc2c1)-c1ccc(Cl)cc1CO3 | · | 89.0* | -90.1 | 44.7* | 6.0 | 1.5
Cc1cc(=O)c2c(o1)C(=O)c1occc1C2=O | 138.6* | 0.1 | 4.7 | -2.6 | 17.7 | 5.7
COc1ccc(-c2nn(-c3ccccc3)cc2/C=N/NC(=O)c2ccc(Br)o2)cc1 | -2.4 | -61.1 | 62.7* | · | · | -2.3
CC(C)NC(=O)NC1CCN(CC(=O)Nc2ccc3c(c2)OCCO3)CC1 | -0.2 | · | · | · | · | ·
CN(C)/C=N/c1nc(-c2ccc3ccccc3c2)cs1 | -0.1 | 125.0* | -128.4 | 40.5* | -70.8 | -5.8
Cc1ccccc1Nc1nnc(SCC2CCCCO2)s1 (stereo unspecified) | -28.2 | 12.8 | -7.2 | 50.2* | -3.4 | -8.6
O=C(Nc1ccc(CN2CCOCC2)cc1)c1ccccc1F | 0.9 | · | -41.1 | 39.2* | · | -0.8
SMILES | NSD2 HMT inh | MITF TRPM1 HTS | TRPM1 prom inh | Wnt act | PfHsp90 yeast 2 | Glyco luc inh
Cc1ccc(NC(=O)c2ccc3[nH]c(=O)c(=O)[nH]c3c2)nc1 | -3.9 | 13.0 | -10.6 | 4.8 | 3.4 | 1.6
Fc1ccc(/C=N/NC2=Nc3cccc4cccc2c34)cc1 | -0.2 | 17.7 | -15.7 | 58.4* | -3.9 | -5.6
COC(=O)Cc1ccc(OCc2ccc(Cl)nc2)cc1 | · | 94.9* | -102.5 | -1.6 | · | -1.9
Cc1nc2ccc(NC(=O)Cc3ccccc3F)cc2s1 | -2.3 | 120.6* | -124.0 | -1.1 | -21.7 | -4.8
O=C(Nc1ccc(F)c(Cl)c1)c1cc(-c2ccco2)on1 | -1.6 | 22.5 | -18.6 | 37.5* | 18.3 | 0.7
COc1ccc(C(=O)Nc2ccc(C)cn2)c(OC)c1 | 0.9 | -73.2 | 75.0* | · | · | -22.5
C=C(C)C1CC=C(C)C(=NNC(=O)c2ccncc2)C1 (stereo unspecified) | 0.2 | -3.9 | 5.5 | -0.9 | 7.3 | 5.3
Cc1cc(NC(=O)Nc2ccc(F)cc2)no1 | -2.6 | 18.7 | -18.0 | · | 1.3 | 1.7
CCOc1ccc(C(=O)NC(C)(C)CC)cc1 | 1.1 | 0.5 | -5.6 | 2.5 | -1.5 | -1.2
O=C(Nc1ccc(C(F)(F)F)cc1)c1ccccc1Br | -2.1 | 66.2 | -63.4 | 6.0 | 27.4 | -3.0
O=C(Nc1nc2cc3c(cc2s1)OCCO3)c1ccc([N+](=O)[O-])o1 | 0.4 | -34.2 | 35.4 | 51.4* | 14.0 | -3.4
COC(=O)N1C[C@H](OC(=S)Nc2ccc(OC)cc2OC)[C@H]2C[C@@H]1c1ccccc1O2 | · | · | · | 1.9 | · | ·
c1ccc(-c2noc(C3CCCCC3)n2)nc1 | -5.1 | 71.8 | -67.9 | 36.2* | 10.8 | -6.1
CC(C)(C)C(=O)Nc1sc(-c2ccccc2)cc1C(=O)O | -2.2 | 24.9 | -22.8 | 26.3 | -20.5 | -6.6
O=C(COC(=O)CC1CCCC1)Nc1cc2c(cc1Cl)C(=O)c1ccccc1C2=O | -0.2 | 29.2 | -28.4 | 38.6* | 2.0 | 5.4
COC(CNC(=O)[C@H](Cc1ccccc1)NC1(C(=O)NC2CCCCC2)CCC1)OC | 0.0 | · | · | · | · | ·
Nc1nonc1C(=O)NCCN=Cc1cc(Cc2ccccc2)cc(Br)c1O | · | · | 2.1 | · | 123.0* | 4.8
CCN1CCN(c2ccc(NC(=O)c3ccco3)cc2)CC1 | · | 86.0* | -93.6 | 15.8 | -3.2 | -3.3
Cc1cc(NC(=O)c2sc3ccccc3c2O)no1 | -0.1 | 10.5 | -13.0 | 34.0* | 45.8 | -0.7
CCCCC(=O)N[C@H]1CC[C@@]23CCCN2C(=O)CCC[C@H]3[C@H]1CCC | -1.2 | · | · | · | · | ·
COCCNC(=O)CCc1c(C)nc2nc(-c3cc(OC)cc(OC)c3)nn2c1C | 0.9 | -9.3 | 9.0 | -1.0 | 29.9 | 1.6
COc1cc(SC)ccc1C(=O)NCC1CCCCC1 | -2.0 | 97.3* | -95.6 | 0.2 | -28.2 | 2.2
O=c1c(Cl)c(Nc2cccc(Cl)c2)cnn1-c1nc2ccccc2s1 | -0.4 | 12.0 | -10.1 | 2.9 | -1.2 | -14.6
O=C(Cn1ncc(Cl)c(Cl)c1=O)NC1CCCCC1 | 15.3 | -96.0 | 95.9* | -24.4 | 3.5 | 15.1
Oc1ccc(C=NN=C2c3ccccc3-c3ccccc32)c(O)c1 | 0.8 | -1.0 | -0.2 | -3.6 | 137.2* | 0.7
O=C1C(Cl)=C(Nc2ccc(O)cc2)C(=O)c2ccccc21 | 3.3 | -95.9 | 97.0* | -21.4 | -5.2 | -0.6
O=C(NCCN1CCC(Cc2ccccc2)CC1)C1CCCN(S(=O)(=O)c2cccs2)C1 (stereo unspecified) | -2.3 | · | · | · | · | ·
CCCn1c(SCC(=O)NC2CCCCC2)nnc1-c1ccncc1 | -3.6 | -11.0 | 12.3 | 54.2* | 13.7 | 0.3
